Hits are enriched below; roughly 1.7% of the tested compounds scored in any of these assays.
GLP1R inv ag – qHTS of GLP-1 Receptor Inverse Agonists (Inhibition Mode). 410,000 tested, 1.6% active. AID 624417, 2012. HEK293 GLP-1R CRE-luciferase, luminescence, 24 h; GLP-1R form is constitutively active. Glucagon-like peptide 1 receptor (Homo sapiens), P43220. Potency, µM (highest dose often 38.3 µM), for the others: at the top dose activity change, negative = inhibition, most hits filed as inhibitors; note: % is set by controls: 0 for no effect and ±100 for the full control effect; nearly all actives have a fitted effect of over 55% in size
Target sequence (P43220 whole entry, looked up): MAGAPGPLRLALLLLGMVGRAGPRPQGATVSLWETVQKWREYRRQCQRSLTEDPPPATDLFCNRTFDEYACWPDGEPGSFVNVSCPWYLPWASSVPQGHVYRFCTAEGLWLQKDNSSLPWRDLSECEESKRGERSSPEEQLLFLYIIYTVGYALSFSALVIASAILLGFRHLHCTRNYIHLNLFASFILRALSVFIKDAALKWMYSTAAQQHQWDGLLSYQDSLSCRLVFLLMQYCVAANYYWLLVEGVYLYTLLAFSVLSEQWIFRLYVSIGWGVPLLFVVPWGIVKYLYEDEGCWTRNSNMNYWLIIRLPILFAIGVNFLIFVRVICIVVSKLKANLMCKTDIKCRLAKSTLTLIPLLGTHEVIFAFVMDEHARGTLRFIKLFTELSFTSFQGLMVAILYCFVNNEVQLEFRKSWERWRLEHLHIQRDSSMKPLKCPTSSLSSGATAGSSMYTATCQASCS
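Using stably transfected HEK293 (constitutively active GLP-1R, cAMP-luciferase reporter), compounds were incubated 24 hr and luciferase measured by luminescence.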
GLP1R cytotox – qHTS of GLP-1 Receptor Inverse Agonists: Cytotox Screen | HEK293 cAMP-luciferase reporter cells, luminescence, 24 h | Potency, µM (top dose mostly 38.3 µM), for the others: at the highest dose activity change, negative = inhibition, actives largely listed as inhibitors | 410,000 tested, 0.13% active | AID 624418, 2012;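 note: loss of luciferase light is scored as toxicity; % is set by controls: 0 for no effect and ±100 for the full control effect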
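MLSMR compounds, 24 hr on cells at 37 deg C/5% CO2; luminescence after luciferase reagent (12 min RT). Inhibition counted as the undesired cytotoxic outcome.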
GLP-1R agonist – qHTS of GLP-1 Receptor Agonists; Glucagon-like peptide 1 receptor (Homo sapiens), P43220; HEK293 GLP-1R CRE-luciferase, luminescence, 4-6 h; cells express a hypersensitive GLP-1R form; Potency, µM (titrated, usually from 45.6 µM), without a hit: at the top dose activation, most hits filed as activators; 380,000 tested, 0.007% active; note: % of control where 0% means no effect
The depositor's hits bear a star. Calls come from the whole dose curve; as a rule, active = well fitted curve in the direction sought with a large enough effect; inconclusive = small, poorly fitted or top-dose-only effect, or another doubt; inactive = no such curve, though single readings can be large; an effect the other way counts as inactive or inconclusive. Potency is the fitted concentration of half-maximal effect.

CC(=O)NCCC(=O)N1CCc2c([nH]c3ccccc23)C1c1cccc(C)c1 (stereo not given) was read as GLP1R inv ag inconclusive, GLP1R cytotox -2.5% and GLP-1R agonist 0.2%.
COc1ccccc1N(Cc1ccccc1)S(=O)(=O)c1cccc(C(=O)Nc2ncccc2C)c1 was read as GLP1R inv ag inconclusive, GLP1R cytotox -2.6% and GLP-1R agonist 6.6%.
O=C(Nc1ccc([N+](=O)[O-])cc1)C(c1ccccc1)c1ccccc1 was read as GLP1R inv ag 2.24µM*, GLP1R cytotox -17.6% and GLP-1R agonist -1.6%.
For CCC(=O)NC(NC(=S)Nc1ccccc1Br)C(Cl)(Cl)Cl (stereo not given) the results were GLP1R inv ag -21.6%, GLP1R cytotox -22.9% and GLP-1R agonist -13.8%.
COc1ccc(C)c2sc(NC(=O)c3ccc(S(=O)(=O)N4CCOCC4)cc3)nc12 was read as GLP1R inv ag 5.5%, GLP1R cytotox -5.9% and GLP-1R agonist 19.8%.
For COc1ccc(CCC(=O)N2CCc3c([nH]c4ccccc34)C2c2ccc(F)cc2)cc1 (stereo not given) the results were GLP1R inv ag 10µM* and GLP1R cytotox -6.3%.
CCOc1ccc(NC(=S)N2CCC(c3ccc(C)cc3)C2)cc1 (stereo not given) was read as GLP1R inv ag 10µM*, GLP1R cytotox -13.5% and GLP-1R agonist 5.2%.
`Cc1ccc(S(=O)(=O)N2CCOCC2)cc1NC(=O)CN1CCC(Cc2ccccc2)CC1` gave GLP1R inv ag 7.08µM*, GLP1R cytotox -6.6% and GLP-1R agonist 10.1%.
Screening N/C(Cc1ccccc1)=N\OC(=O)c1cccc2ccccc12 returned GLP1R inv ag 12.6µM*, GLP1R cytotox 10µM* and GLP-1R agonist inconclusive.
Screening CNC(=S)N/N=C/c1cc(Br)cc(Br)c1O returned GLP1R inv ag inconclusive, GLP1R cytotox 87.7% and GLP-1R agonist -1.1%.
Screening Cc1cccc(C)c1NC(=O)CN(Cc1ccc(Br)cc1)S(=O)(=O)c1ccccc1 returned GLP1R inv ag inconclusive and GLP1R cytotox -6.7%.
CC(C)c1ccc(/C=C2\SC(=S)N(CCC(=O)NCCCn3ccnc3)C2=O)cc1 was read as GLP1R inv ag 2.51µM*, GLP1R cytotox inconclusive and GLP-1R agonist -2.2%.
For CCN(CCO)CCCC(C)Nc1ccnc2cc(Cl)ccc12 (stereo not given) the results were GLP-1R agonist 0.1%.
For CC(C)N(C(=O)c1ccc2nc(-c3ccccc3)c(-c3ccccc3)nc2c1)C(C)C the results were GLP1R inv ag inconclusive, GLP1R cytotox -6.1% and GLP-1R agonist -2.4%.
Screening COC(=O)c1c(NC(=O)Cc2coc3ccc(C(C)C)cc23)sc2c1CCC2 returned GLP1R inv ag 13.2% and GLP1R cytotox -0.9%.
Screening O[C@H]1C[C@H](c2ccc(Cl)cc2)N(CC2CCCCC2)C[C@@H]1n1cc(C2CC2)nn1 returned GLP1R inv ag 10µM*, GLP1R cytotox inconclusive and GLP-1R agonist -4.2%.
`O=C(CN(Cc1ccc(Br)cc1)S(=O)(=O)c1ccccc1)NCc1ccccn1` gave GLP1R inv ag -22.5%, GLP1R cytotox 14.4% and GLP-1R agonist -13.1%.
COc1cccc(C(=O)Nc2nnc(S(=O)(=O)N(C)Cc3ccc(F)cc3)s2)c1 was read as GLP1R inv ag -5.9%, GLP1R cytotox -0.3% and GLP-1R agonist -0.3%.
O[C@@H]1C[C@H](c2ccc(Cl)cc2)N(CC2CCCCC2)C[C@H]1n1cc(C2CC2)nn1 was read as GLP1R inv ag -4.1%, GLP1R cytotox 1.2% and GLP-1R agonist -5.3%.
`CCNC(=O)Cc1c(OC)ccc2cc(Br)ccc12` gave GLP1R inv ag -17.8%, GLP1R cytotox -8.2% and GLP-1R agonist -4.8%.
`CCOC(=O)c1cnc(-n2nc(C)cc2C)nc1NNc1ncc(-c2ccccc2)cn1` gave GLP1R inv ag inconclusive, GLP1R cytotox inconclusive and GLP-1R agonist 2.7%.
`CC(=O)N1N=C(c2ccc(Br)cc2)CC1c1cccc([N+](=O)[O-])c1` (stereo not given) gave GLP1R inv ag 11.2µM*, GLP1R cytotox -4.7% and GLP-1R agonist -6.8%.
`CCN(CC)C(=O)C(=O)c1cn(CCOc2ccccc2)c2ccccc12` gave GLP1R inv ag inconclusive, GLP1R cytotox -9.4% and GLP-1R agonist 7.0%.
Screening CCCCNc1c(-c2cc3ccccc3o2)nc2nc(C)cc(C)n12 returned GLP1R inv ag 2.5%, GLP1R cytotox 16.2% and GLP-1R agonist 23.1%.

From PubChem
